# Measured potencies and affinities stand elsewhere. Calls of active or inactive are those of the source.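 The calls were made as follows: active = a fitted half-maximal concentration no higher than twice the top valid tested dose, with signal falling as cells die; inconclusive = flat curve between -70% and -30%, or poor fit; inactive = the rest, including signal rising instead of falling.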
# Assay: HeLa cell cytotoxicity, dose response, cytotoxicity control, ATP luminescence, cherry-pick samples (AID 687004)
# Settings: HeLa viability, ATP luminescence (CellTiter-Glo), 48 h; series mostly up to 26 µM
row,SMILES,outcome
1,C[C@@H]1CN([C@H](C)CO)C(=O)c2cc(NS(=O)(=O)c3ccc(Cl)cc3)ccc2O[C@H]1CN(C)S(=O)(=O)c1ccc(F)cc1,inactive
2,Cc1ccc(NC(=O)C2(C)CCN2C(=O)CC2CCCC2)cc1 (stereo not drawn),inactive
3,O=C(Nc1ccccc1)N[C@@H]1CC[C@@H](CCNC(=O)c2ccccc2F)O[C@H]1CO,inactive
4,CCC(=O)Nc1ccc2c(c1)C(=O)N(C)C[C@@H](OC)[C@H](C)CN[C@@H](C)CO2,inactive
5,CC(C)(C)NC(=O)CSc1ncnc2c1cnn2-c1ccccc1,inactive
6,CC(C)NC(=O)Nc1ccc2c(c1)C(=O)N([C@@H](C)CO)C[C@@H](C)[C@@H](CN(C)S(=O)(=O)c1ccc(Cl)cc1)OCCCC[C@@H](C)O2,inactive
7,C/C=C/c1ccc([C@@H]2[C@@H](CO)N3CCCCN(C(=O)Nc4ccc(OC)cc4)C[C@H]23)cc1,inactive
8,C[C@@H]1CCCCO[C@@H](CN(C)Cc2ccc3c(c2)OCO3)[C@@H](C)CN([C@H](C)CO)C(=O)c2cc(NS(=O)(=O)c3ccc(F)cc3)ccc2O1,inactive
9,O=C([C@H]1[C@H](CO)[C@H]2Cn3c(cccc3=O)[C@H]2N1CCC(F)(F)F)N1CCCCC1,inactive
10,C[C@@H]1CN([C@H](C)CO)C(=O)c2cc(C#CC(C)(C)O)cnc2O[C@@H]1CN(C)Cc1cncnc1,inactive
11,C[C@H]1CN([C@@H](C)CO)C(=O)c2cc(NC(=O)Nc3cccc4ccccc34)ccc2O[C@@H]1CN(C)C(=O)Nc1ccc(C(F)(F)F)cc1,inactive
12,CCC(C(=O)Nc1c(C)cc(C)cc1C)N1CCCCCC1 (stereo not drawn),inactive
13,C[C@@H]1CCCCO[C@@H](CN(C)Cc2ccc(C(F)(F)F)cc2)[C@@H](C)CN([C@@H](C)CO)C(=O)c2cc(NS(=O)(=O)c3cn(C)cn3)ccc2O1,inactive
14,COc1ccccc1C(=O)Nc1ccc2c(c1)C(=O)N(C)C[C@@H](OC)[C@H](C)CN(C)[C@@H](C)CO2,inactive
15,C[C@H](CO)N1C[C@H](C)[C@H](CN(C)Cc2cccc(C(F)(F)F)c2)OCc2cnnn2CCCC1=O,inactive
16,C[C@H](CO)N1C[C@H](C)[C@H](CN(C)Cc2cccnc2)Oc2ncc(C#CC3(O)CCCC3)cc2C1=O,inactive
17,Cc1cccc(N2CCN(C(=O)C3CCC(=O)N3C(C)C)CC2C)c1 (stereo not drawn),inactive
18,C[C@@H]1CN([C@@H](C)CO)C(=O)c2cc(N(C)C)ccc2O[C@@H]1CN(C)C(=O)Nc1ccc(C(F)(F)F)cc1,inactive
19,Cc1cccc(C)c1NC(=O)C(C)N1CCCC1 (stereo not drawn),inactive
20,CCCC#Cc1cnc2c(c1)C(=O)N([C@@H](C)CO)C[C@H](C)[C@H](CN(C)C(=O)Nc1cccc(F)c1)O2,inactive
21,CO[C@@H]1CN(C)C(=O)c2ccc(NC(=O)C3CC3)cc2OC[C@H](C)N(C(=O)c2ccncc2)C[C@H]1C,inactive
22,O=C(c1cccnc1)N1CCC(Oc2ccc(C(=O)N3CCCC(O)C3)cc2)CC1 (stereo not drawn),inactive
23,COc1ccccc1CNC(=O)C[C@@H]1CC[C@@H]2[C@H](COc3ccc(NC(C)=O)cc3C(=O)N2C)O1,inactive
